Results from PubChem BioAssay (EPA / NIEHS).
Inconclusive results are not listed. Active and inactive are the calls of the source. How the source made its calls, unless noted: active means hit-call score of the fitted dose curve at least 0.9, where 1 is the maximum; inactive means score below 0.9.

Assays:
[1] = ATG_TAL_CIS: Attagene CIS-FACTORIAL HepG2 Assay for human TAL Basal Promoter (AID 2282966); details: HepG2 Attagene cis-factorial TAL promoter reporter; actives raise or lower the signal;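 further: background control endpoint measuring basal TAL promoter reporter mRNA not a specific factor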
Summary of the method: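 Background-control endpoint: basal TAL promoter reporter transcripts in transiently transfected HepG2, measured 24 h after dosing. Read-out by RT-PCR with fluorescent primer extension and capillary electrophoresis; gain or loss of signal fitted relative to DMSO.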

[2] = ATG_TGFb_CIS: Attagene CIS-FACTORIAL HepG2 Assay for human Transforming Growth Factor (TGF) (AID 2282967); details: HepG2 Attagene CIS TGFb reporter, mRNA transcription; actives raise or lower the signal
Summary of the method: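 Multiplexed cis-reporter HepG2 system, 24 h treatment; mRNA induction read by fluorescence after RT-PCR and CE; DMSO negative control, bidirectional curve fitting.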

[3] = ATG_VDRE_CIS: Attagene CIS-FACTORIAL HepG2 Assay for human Vitamin D Receptor Element (VDRE) (AID 2282968); details: HepG2 VDRE cis-reporter transcription, actives raise or lower the signal
Summary of the method: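 Transfected HepG2 reporter cells, chemical treatment 24 h. RNA isolated, cDNA amplified with reporter-specific primers, products analysed by capillary electrophoresis. Endpoint fitted in both directions versus DMSO.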

[4] = biological target: X-box-binding protein 1 (Homo sapiens) (UniProt P17861); test: ATG_Xbp1_CIS: Attagene CIS-FACTORIAL HepG2 Assay for human X-box Binding Protein 1 (XBP1) (AID 2282972); details: HepG2 XBP1 cis-element reporter, Attagene multiplex; actives raise or lower the signal
Summary of the method: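 Read-out: fluorescent reporter mRNA fragments resolved by capillary electrophoresis after RT-PCR. Human HepG2 liver cells carried transfected cis-promoter reporter units and were exposed to chemicals for 24 hours. Gain or loss of signal fitted relative to DMSO baseline.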

[5] = ATG_M_19_TRANS: Attagene TRANS-FACTORIAL HepG2 Assay for M19 Transcription Factor (Internal Marker) (AID 2282974; active means hit-call score of the fitted dose curve at least 0.9, where 1 is the maximum); details: HepG2 Attagene TRANS-FACTORIAL M19 internal marker reporter
Summary of the method: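 Measured here: internal-marker reporter transcript from HepG2 cells transfected with MRTUs, harvested at 24 h. cDNA PCR products were 6-FAM labelled by primer extension, cut with HpaI for 2 h at 37 C, and resolved by CE.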

[6] = ATG_GAL4_TRANS: Attagene TRANS-FACTORIAL HepG2 Assay for GAL4 (Internal Marker) (AID 2282976; active means hit-call score of the fitted dose curve at least 0.9, where 1 is the maximum); details: HepG2 Attagene TRANS GAL4 internal marker reporter
Summary of the method: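 In transfected human HepG2 liver cells dosed 24 h, GAL4 reporter mRNA serves as a baseline marker. Detection by RT-PCR with fluorescent capillary electrophoresis, activity fitted upward relative to DMSO.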

[7] = biological target: Estrogen-related receptor gamma (Homo sapiens) (UniProt P62508); test: ATG_ERRg_TRANS: Attagene TRANS-FACTORIAL HepG2 Assay for human Estrogen-Related Receptor gamma (ERRg) (AID 2282977; active means hit-call score of the fitted dose curve at least 0.9, where 1 is the maximum;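 further: hits increase reporter signal over DMSO so potencies reflect activators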); details: HepG2 Attagene TRANS reporter, ERRg transactivation
Summary of the method: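 Readout: fluorescent reporter-mRNA fragments resolved by capillary electrophoresis after RT-PCR and HpaI cut. Cells: transiently transfected HepG2 carrying GAL4-UAS reporters driven by exogenous NR-Gal4 chimeras, dosed 24 h. Activity fitted upward relative to DMSO baseline.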

[8] = biological target: Glucocorticoid receptor (Homo sapiens) (UniProt P04150); test: ATG_GR_TRANS: Attagene TRANS-FACTORIAL HepG2 Assay for human Glucocorticoid Receptor (GR) (AID 2282978; active means hit-call score of the fitted dose curve at least 0.9, where 1 is the maximum;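 further: activators score as hits since higher reporter transcript over DMSO is fitted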); details: HepG2 Attagene TRANS GR reporter, mRNA transcription
Summary of the method: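 Measurement of GAL4-UAS-driven reporter mRNA in human HepG2 liver cells 24 h post-dosing, using RT-PCR with fluorescent labelling and capillary electrophoresis; the transfected constructs report exogenous NR-GAL4 chimera activity, fitted upward against DMSO.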

[9] = biological target: Oxysterols receptor LXR-beta (Homo sapiens) (UniProt P55055); test: ATG_LXRb_TRANS: Attagene TRANS-FACTORIAL HepG2 Assay for human Liver X Receptor beta (LXRb) (AID 2282981; active means hit-call score of the fitted dose curve at least 0.9, where 1 is the maximum); details: HepG2 Attagene TRANS GAL4-LXRb reporter, mRNA
Summary of the method: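 Liver-derived HepG2 cells transfected with Gal4-responsive reporters were dosed for 24 h. Activation was scored as rise in reporter mRNA, by RT-PCR and capillary electrophoresis, above DMSO baseline.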

[10] = biological target: Hepatocyte nuclear factor 4-alpha (Homo sapiens) (UniProt P41235); test: ATG_HNF4a_TRANS: Attagene TRANS-FACTORIAL HepG2 Assay for human Hepatocyte Nuclear Factor 4 alpha (HNF4a) (AID 2282982; active means hit-call score of the fitted dose curve at least 0.9, where 1 is the maximum); details: HepG2 HNF4a transactivation reporter, mRNA readout
Summary of the method: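 Using HepG2 liver cells transfected with GAL4-UAS reporter units, chemical-induced mRNA increases were assessed after 24 hours. Fluorescent RT-PCR fragments were separated by capillary electrophoresis and compared with DMSO negative controls.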

[11] = ATG_M_06_TRANS: Attagene TRANS-FACTORIAL HepG2 Assay for M06 Transcription Factor (Internal Marker) (AID 2282983; active means hit-call score of the fitted dose curve at least 0.9, where 1 is the maximum;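 further: reporter transcript level by RT-PCR then capillary electrophoresis fluorescence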); details: HepG2 Attagene TRANS M06 internal marker reporter
Summary of the method: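 Background-control reporter readout: after 24 h chemical exposure of transiently transfected HepG2 (GAL4-UAS reporter units), mRNA quantified by RT-PCR with fluorescent labeling and capillary electrophoresis. Gain-of-signal fitting against DMSO baseline.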

[12] = biological target: Transcriptional activator Myb (Homo sapiens) (UniProt P10242); test: ATG_Myb_CIS: Attagene CIS-FACTORIAL HepG2 Assay for human Myeloblastosis (Myb) Proto-Oncogene Transcription Factor (AID 2282986); details: HepG2 Attagene CIS-FACTORIAL Myb reporter transcription; actives raise or lower the signal
Summary of the method: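 Fluorescence signals from capillary electrophoresis of RT-PCR-amplified reporter cDNA give the read-out. Cells: HepG2 transfected with multiple cis-regulated reporter units. Exposure lasts 24 hours; DMSO defines baseline for gain or loss of signal.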

[13] = biological target: Bile acid receptor (Homo sapiens) (UniProt Q96RI1); test: ATG_FXR_TRANS: Attagene TRANS-FACTORIAL HepG2 Assay for Farnesoid X Receptor (FXR) (AID 2282979; active means hit-call score of the fitted dose curve at least 0.9, where 1 is the maximum;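 further: hits raise reporter mRNA above DMSO so AC50 marks FXR activation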); details: HepG2 Attagene TRANS FXR-GAL4 reporter transcription
Summary of the method: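 Reporter transcripts from transfected HepG2 cells were measured 24 h after dosing, using RT-PCR with capillary electrophoresis of 6-FAM-labelled fragments. The read-out reflects activity of exogenous FXR-Gal4 chimera on GAL4-UAS units, with induction relative to DMSO.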

[14] = ATG_M_32_TRANS: Attagene TRANS-FACTORIAL HepG2 Assay for M32 Transcription Factor (Internal Marker) (AID 2282984; active means hit-call score of the fitted dose curve at least 0.9, where 1 is the maximum); details: HepG2 Attagene TRANS M32 internal marker reporter
Summary of the method: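 Fluorescence-detected mRNA induction, HepG2 liver cells, 24 h after dosing. Multiple GAL4-UAS reporter units introduced by transient transfection; background-control endpoint analysed for gain of signal against DMSO.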

[15] = biological target: Nuclear receptor subfamily 4 group A member 2 (Homo sapiens) (UniProt P43354); test: ATG_NURR1_TRANS: Attagene TRANS-FACTORIAL HepG2 Assay for human Nuclear Receptor Related Protein 1 (NURR1) (AID 2282985; active means hit-call score of the fitted dose curve at least 0.9, where 1 is the maximum); details: HepG2 Attagene TRANS reporter, mRNA readout
Summary of the method: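 Chimeric NR-Gal4 proteins were expressed in human HepG2 cells bearing GAL4-UAS reporter units, and induced reporter mRNA was quantified 24 h post-dosing by RT-PCR and capillary electrophoresis.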

[16] = biological target: Nuclear respiratory factor 1 (Homo sapiens) (UniProt Q16656); test: ATG_NRF1_CIS: Attagene CIS-FACTORIAL HepG2 Assay for human Nuclear Respiratory Factor 1 (NRF1) Orphan Gene (AID 2282987); details: HepG2 NRF1 cis-element reporter, Attagene multiplex; actives raise or lower the signal
Summary of the method: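 Transcriptional reporter readout, one component of a 52-endpoint multiplexed HepG2 panel. Exposure 24 h; mRNA detected via RT-PCR and fluorescent capillary electrophoresis; fitting in both directions against DMSO.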

[17] = biological target: Oxysterols receptor LXR-alpha (Homo sapiens) (UniProt Q13133); test: ATG_LXRa_TRANS: Attagene TRANS-FACTORIAL HepG2 Assay for human Liver X Receptor alpha (LXRa) (AID 2282980; active means hit-call score of the fitted dose curve at least 0.9, where 1 is the maximum); details: HepG2 Attagene TRANS reporter, LXRa transactivation
Summary of the method: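 Chemical-induced reporter mRNA measured by RT-PCR with fluorescent labelling and capillary electrophoresis after 24 h dosing of transiently transfected HepG2 cells expressing exogenous NR-Gal4 chimeras; increases scored against DMSO baseline.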

Measured: AC50

Glucocorticoid receptor (Homo sapiens), sequence (P04150 whole entry, looked up, the tested form may be a part): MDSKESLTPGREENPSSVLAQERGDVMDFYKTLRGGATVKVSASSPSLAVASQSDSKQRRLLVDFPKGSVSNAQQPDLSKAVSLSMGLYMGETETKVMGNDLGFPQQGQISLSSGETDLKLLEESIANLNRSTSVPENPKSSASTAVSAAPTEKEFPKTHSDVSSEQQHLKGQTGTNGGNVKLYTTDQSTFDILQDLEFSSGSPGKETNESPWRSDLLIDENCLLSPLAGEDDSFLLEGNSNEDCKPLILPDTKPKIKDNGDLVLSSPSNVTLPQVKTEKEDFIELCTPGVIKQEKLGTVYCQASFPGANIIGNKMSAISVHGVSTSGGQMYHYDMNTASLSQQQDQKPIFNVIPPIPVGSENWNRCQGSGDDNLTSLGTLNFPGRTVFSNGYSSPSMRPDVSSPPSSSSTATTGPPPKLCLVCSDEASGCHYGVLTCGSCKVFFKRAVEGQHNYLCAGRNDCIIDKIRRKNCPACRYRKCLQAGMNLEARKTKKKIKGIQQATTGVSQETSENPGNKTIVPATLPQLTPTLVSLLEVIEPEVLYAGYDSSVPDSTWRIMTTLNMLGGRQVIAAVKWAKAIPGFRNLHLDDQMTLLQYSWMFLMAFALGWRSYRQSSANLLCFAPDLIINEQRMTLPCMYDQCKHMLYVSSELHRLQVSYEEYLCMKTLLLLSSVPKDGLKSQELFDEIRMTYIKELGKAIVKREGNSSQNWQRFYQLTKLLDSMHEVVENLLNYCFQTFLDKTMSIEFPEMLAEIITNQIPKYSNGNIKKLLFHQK
X-box-binding protein 1 (Homo sapiens), sequence (P17861 whole entry, looked up, the tested form may be a part): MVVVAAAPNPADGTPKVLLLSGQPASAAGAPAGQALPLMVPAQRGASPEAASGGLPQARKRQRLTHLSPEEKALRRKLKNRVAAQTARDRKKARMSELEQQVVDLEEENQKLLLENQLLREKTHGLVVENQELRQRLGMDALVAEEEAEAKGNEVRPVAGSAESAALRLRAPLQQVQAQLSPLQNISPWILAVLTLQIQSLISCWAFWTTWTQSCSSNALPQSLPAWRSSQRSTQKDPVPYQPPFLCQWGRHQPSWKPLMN
Transcriptional activator Myb (Homo sapiens), sequence (P10242 whole entry, looked up): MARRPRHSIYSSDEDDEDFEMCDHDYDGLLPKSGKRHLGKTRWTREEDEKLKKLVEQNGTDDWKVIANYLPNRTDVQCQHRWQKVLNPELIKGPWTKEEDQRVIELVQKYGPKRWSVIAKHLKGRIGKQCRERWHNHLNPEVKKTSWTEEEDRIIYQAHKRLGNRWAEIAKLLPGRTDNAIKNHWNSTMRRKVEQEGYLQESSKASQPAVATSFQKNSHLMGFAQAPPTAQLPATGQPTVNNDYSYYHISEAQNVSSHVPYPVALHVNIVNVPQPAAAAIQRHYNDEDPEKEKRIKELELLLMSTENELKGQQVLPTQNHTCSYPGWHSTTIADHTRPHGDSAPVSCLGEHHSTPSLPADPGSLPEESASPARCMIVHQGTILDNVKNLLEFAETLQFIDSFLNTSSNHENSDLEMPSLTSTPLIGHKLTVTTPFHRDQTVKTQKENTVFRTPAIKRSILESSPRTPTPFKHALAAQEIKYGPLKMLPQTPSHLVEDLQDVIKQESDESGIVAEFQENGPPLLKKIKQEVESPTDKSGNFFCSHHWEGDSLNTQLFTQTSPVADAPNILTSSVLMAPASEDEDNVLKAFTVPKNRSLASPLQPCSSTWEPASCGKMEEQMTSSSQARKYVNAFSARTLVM
Hepatocyte nuclear factor 4-alpha (Homo sapiens), sequence (P41235 whole entry, looked up, the tested form may be a part): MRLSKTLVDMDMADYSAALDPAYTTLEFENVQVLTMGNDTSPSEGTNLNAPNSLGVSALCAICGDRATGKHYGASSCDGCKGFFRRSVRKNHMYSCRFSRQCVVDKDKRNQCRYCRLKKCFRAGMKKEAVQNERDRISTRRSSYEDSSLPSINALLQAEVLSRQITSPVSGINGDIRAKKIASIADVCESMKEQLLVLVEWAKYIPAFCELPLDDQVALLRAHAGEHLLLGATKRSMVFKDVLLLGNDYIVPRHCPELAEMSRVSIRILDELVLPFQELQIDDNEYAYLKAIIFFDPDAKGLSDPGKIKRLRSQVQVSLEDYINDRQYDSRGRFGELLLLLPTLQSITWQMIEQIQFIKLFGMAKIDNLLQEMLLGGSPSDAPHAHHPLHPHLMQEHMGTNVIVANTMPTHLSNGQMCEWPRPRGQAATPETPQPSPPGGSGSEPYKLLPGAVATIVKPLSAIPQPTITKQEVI
Nuclear respiratory factor 1 (Homo sapiens), sequence (Q16656 whole entry, looked up): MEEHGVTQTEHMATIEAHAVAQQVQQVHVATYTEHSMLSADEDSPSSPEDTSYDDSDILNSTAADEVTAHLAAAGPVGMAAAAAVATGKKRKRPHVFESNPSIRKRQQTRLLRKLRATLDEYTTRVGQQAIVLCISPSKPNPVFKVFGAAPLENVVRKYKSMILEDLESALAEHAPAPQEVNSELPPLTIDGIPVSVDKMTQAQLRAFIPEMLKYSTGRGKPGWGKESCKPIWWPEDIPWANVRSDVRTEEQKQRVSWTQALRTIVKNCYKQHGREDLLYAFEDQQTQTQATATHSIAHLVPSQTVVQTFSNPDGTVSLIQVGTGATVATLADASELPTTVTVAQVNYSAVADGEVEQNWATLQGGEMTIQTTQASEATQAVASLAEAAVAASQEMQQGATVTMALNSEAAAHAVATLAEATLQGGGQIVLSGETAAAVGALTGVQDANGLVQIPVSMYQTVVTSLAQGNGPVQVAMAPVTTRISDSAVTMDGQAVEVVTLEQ
Oxysterols receptor LXR-alpha (Homo sapiens), sequence (Q13133 whole entry, looked up, the tested form may be a part): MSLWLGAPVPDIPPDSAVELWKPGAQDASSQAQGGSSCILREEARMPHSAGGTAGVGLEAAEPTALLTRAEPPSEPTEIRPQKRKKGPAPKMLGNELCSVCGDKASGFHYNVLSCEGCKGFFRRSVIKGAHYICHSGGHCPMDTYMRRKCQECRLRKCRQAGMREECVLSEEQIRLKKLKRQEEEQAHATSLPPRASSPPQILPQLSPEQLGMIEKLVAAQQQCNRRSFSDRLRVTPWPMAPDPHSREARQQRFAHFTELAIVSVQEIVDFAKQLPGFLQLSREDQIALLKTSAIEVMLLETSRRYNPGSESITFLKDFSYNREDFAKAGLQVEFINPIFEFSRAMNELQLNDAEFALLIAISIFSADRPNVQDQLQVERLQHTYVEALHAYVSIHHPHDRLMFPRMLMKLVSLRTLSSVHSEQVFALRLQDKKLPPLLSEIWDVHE
Nuclear receptor subfamily 4 group A member 2 (Homo sapiens), sequence (P43354 whole entry, looked up, the tested form may be a part): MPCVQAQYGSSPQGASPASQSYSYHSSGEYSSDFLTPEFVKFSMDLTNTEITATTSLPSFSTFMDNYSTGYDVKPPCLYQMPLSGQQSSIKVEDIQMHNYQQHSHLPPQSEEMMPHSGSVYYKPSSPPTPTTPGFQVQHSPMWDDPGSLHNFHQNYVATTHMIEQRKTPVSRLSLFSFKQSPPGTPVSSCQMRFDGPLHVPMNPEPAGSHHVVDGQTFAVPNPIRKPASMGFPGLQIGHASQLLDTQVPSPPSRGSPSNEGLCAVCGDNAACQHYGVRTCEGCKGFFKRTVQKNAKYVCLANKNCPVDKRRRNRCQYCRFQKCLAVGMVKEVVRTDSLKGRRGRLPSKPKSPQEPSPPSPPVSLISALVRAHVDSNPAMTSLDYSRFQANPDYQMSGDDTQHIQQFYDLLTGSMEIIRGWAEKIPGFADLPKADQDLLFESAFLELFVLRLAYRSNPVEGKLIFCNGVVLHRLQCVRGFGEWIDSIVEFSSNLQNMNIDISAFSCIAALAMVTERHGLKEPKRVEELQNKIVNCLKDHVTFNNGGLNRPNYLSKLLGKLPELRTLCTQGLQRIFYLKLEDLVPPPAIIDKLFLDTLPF
Estrogen-related receptor gamma (Homo sapiens), sequence (P62508 whole entry, looked up, the tested form may be a part): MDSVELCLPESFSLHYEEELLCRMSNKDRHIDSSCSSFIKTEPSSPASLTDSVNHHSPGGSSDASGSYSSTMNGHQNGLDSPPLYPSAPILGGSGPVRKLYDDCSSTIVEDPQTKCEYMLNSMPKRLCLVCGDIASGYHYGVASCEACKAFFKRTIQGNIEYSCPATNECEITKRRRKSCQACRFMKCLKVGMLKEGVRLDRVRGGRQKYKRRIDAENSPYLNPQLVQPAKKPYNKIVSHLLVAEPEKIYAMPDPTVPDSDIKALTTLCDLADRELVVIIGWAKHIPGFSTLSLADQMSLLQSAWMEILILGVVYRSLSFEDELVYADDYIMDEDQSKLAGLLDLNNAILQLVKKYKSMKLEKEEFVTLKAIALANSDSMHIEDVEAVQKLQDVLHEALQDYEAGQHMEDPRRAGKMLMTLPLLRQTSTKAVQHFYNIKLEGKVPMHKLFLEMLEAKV
Oxysterols receptor LXR-beta (Homo sapiens), sequence (P55055 whole entry, looked up, the tested form may be a part): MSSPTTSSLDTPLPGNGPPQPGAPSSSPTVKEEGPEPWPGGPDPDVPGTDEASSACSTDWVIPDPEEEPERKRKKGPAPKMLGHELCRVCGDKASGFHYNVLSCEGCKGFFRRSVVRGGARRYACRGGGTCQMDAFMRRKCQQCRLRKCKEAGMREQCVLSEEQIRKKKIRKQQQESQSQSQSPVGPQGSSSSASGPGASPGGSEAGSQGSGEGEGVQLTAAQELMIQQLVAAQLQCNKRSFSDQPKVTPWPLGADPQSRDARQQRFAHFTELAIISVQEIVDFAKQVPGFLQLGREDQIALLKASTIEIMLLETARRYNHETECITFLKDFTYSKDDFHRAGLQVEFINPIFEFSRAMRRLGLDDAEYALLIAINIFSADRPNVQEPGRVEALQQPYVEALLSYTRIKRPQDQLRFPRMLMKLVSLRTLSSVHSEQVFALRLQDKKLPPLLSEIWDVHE

CC(C)(C)c1n[nH]c(=O)n(N)c1=O
inactive: [1] | [2] | [3] | [4] | [5] | [6] | [7] | [8] | [9] | [10] | [11] | [12]

COC(=O)c1sccc1S(N)(=O)=O
inactive: [1] | [2] | [3] | [4] | [5] | [7] | [13] | [11] | [14] | [15] | [12] | [16]

OCCCS
inactive: [1] | [2] | [3] | [4] | [5] | [6] | [8] | [10] | [14] | [15] | [12] | [16]

NC(=O)C1CO1 (configuration not stated)
inactive: [1] | [2] | [3] | [4] | [5] | [8] | [10] | [14] | [12] | [16]

c1cc(C(c2ccc(OCC3CO3)cc2)C(c2ccc(OCC3CO3)cc2)c2ccc(OCC3CO3)cc2)ccc1OCC1CO1 (configuration not stated)
active: [1] 44.8 µM | [3] 17 µM | [4] 22.9 µM
inactive: [2] | [5] | [6] | [8] | [11] | [14] | [12] | [16]

C=CC(=O)OCC(Br)CBr (configuration not stated)
active: [2] 0.39 µM | [3] 26.3 µM
inactive: [1] | [4] | [5] | [8] | [13] | [14] | [15] | [12] | [16]

CC=C1CC2C=CC1C2 (configuration not stated)
inactive: [1] | [2] | [3] | [4] | [5] | [17] | [14] | [15] | [12] | [16]

CC(=O)[C@H]1[C@H](C#N)C[C@H]2[C@@H]3CC=C4C[C@@H](O)CC[C@]4(C)[C@H]3CC[C@@]21C
inactive: [1] | [2] | [3] | [4] | [5] | [8] | [17] | [11] | [15] | [12] | [16]

CC1=CC[C@H]2C[C@@H]1C2(C)C
inactive: [1] | [2] | [3] | [4] | [5] | [6] | [17] | [9] | [14] | [12] | [16]

CCOC(=O)[C@H](C)O
inactive: [1] | [2] | [3] | [4] | [5] | [6] | [11] | [14] | [15] | [12] | [16]

CC1(C)S[C@@H]2[C@H](NC(=O)COc3ccccc3)C(=O)N2[C@H]1C(=O)O
inactive: [1] | [2] | [3] | [4] | [5] | [7] | [8] | [17] | [10] | [12] | [16]
